# In PubChem BioAssay (Tox21):
# Records with an inconclusive call do not appear. Entries that show only a call come without a potency. Where a structure was tested more than once in an assay, its records may differ in their call. Calls of active or inactive are those of the source. Unless noted, the call rests on the fitted dose curve.
# What was measured:
# [1] = target: Gonadotropin-releasing hormone receptor (Homo sapiens) (UniProt P30968); assay: Human gonadotropin-releasing hormone receptor (GnRHR) small molecule agonists, calcium flux assay in GnRHR-HEK293 cells (AID 1920063); conditions: calcium flux fluorescence, agonist mode; series mostly up to 57.6 µM; further: nearly all actives have a fitted effect of over 35% in size
# Gonadotropin-releasing hormone receptor (Homo sapiens), sequence (P30968 whole entry, looked up): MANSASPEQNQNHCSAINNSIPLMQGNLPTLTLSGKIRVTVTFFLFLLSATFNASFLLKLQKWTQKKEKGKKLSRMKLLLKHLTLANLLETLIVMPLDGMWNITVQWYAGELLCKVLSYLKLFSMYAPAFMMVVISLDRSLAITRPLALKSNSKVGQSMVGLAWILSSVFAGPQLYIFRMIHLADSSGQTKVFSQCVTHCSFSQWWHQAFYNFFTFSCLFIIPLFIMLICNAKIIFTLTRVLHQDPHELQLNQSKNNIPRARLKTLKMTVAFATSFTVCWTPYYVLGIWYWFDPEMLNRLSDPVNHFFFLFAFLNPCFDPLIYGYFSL
# Method in brief: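 Intracellular calcium rise is the read-out: engineered human GnRHR HEK293 cells, dye-loaded, are exposed to DMSO-dissolved compounds and fluorescence at Ex/Em 480/540 is tracked for 3 min.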
# [2] = target: KiSS-1 receptor (Homo sapiens) (UniProt Q969F8); assay: Human kisspeptin (KISS1R) small molecule agonists, calcium flux assay in KISS1R-HEK293 cells (AID 1920064; active means well fitted activation curve with a large enough effect in the repeat runs); conditions: KISS1R-HEK293, calcium flux fluorescence, agonist; series mostly up to 76.8 µM
# KiSS-1 receptor (Homo sapiens), sequence (Q969F8 whole entry, looked up): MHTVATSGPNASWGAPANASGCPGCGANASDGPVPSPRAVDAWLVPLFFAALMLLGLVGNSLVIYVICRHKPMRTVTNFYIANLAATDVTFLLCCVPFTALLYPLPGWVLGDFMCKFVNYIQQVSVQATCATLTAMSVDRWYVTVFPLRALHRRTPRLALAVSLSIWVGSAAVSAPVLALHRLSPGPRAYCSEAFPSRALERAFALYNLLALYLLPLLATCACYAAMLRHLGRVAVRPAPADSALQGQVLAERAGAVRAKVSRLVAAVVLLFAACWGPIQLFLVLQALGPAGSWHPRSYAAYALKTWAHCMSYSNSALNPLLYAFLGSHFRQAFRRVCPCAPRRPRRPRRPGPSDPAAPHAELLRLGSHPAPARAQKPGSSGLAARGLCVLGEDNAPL
# Method in brief: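 Concentration-response testing used 15 concentrations in triplicate on human KISS1R-expressing HEK293 cells. Calcium-dependent fluorescence (Ex/Em 480/540) was followed kinetically for 3 min after compound transfer.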
# [3] = G protein-coupled receptor (GPCR) small molecule agonists, calcium flux assay: HEK293 wild type cell line counter screen (AID 1920065); conditions: HEK293 WT calcium flux, fluorescence, agonist mode; series mostly up to 57.6 µM
# Method in brief: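 Fluorescence intensity signals activation. After overnight (18 h) culture and a 1 h calcium dye load at 37 C, compounds are added by pin tool and the plate read at 480/540 nm for 3 min in 1 s steps.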
# [4] = p53 small molecule agonists, cell-based qHTS assay with human liver microsomes (AID 1963577); conditions: HCT-116 p53RE-bla with human liver microsomes, ratio, 16 h; series mostly up to 66 µM
# Method in brief: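 p53RE-bla reporter cells were pre-incubated 5 h at 37 C, then treated with compounds plus human liver microsomes (0.5 mg/mL final) and NADPH (0.5 mg/mL final) for 16 h at 37 C. Beta-lactamase activity was read by LiveBLAzer fluorescence after 2 h at room temperature.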
# [5] = p53 small molecule agonists, cell-based qHTS assay with rat liver microsomes (AID 1963578); conditions: HCT-116 p53RE-bla, beta-lactamase ratio, 16 h; series mostly up to 66 µM
# Method in brief: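 p53RE-bla cells were exposed to compounds together with rat liver microsomes (0.5 mg/mL final) and NADPH (0.5 mg/mL final) for 16 h at 37 C, then read by LiveBLAzer beta-lactamase fluorescence after 2 h at room temperature.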
# [6] = p53 small molecule agonists, cell-based qHTS assay with human liver microsomes: qHTS cell viability counter screen (AID 1963579); conditions: p53RE-bla HCT-116 viability, ATP luminescence, 16 h, HLM; series mostly up to 66 µM; further: nearly all actives have a fitted effect of over 45% in size
# Method in brief: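 p53RE-bla cells (4,000/well) were pre-incubated 5 h at 37 C, then given compounds in DMSO plus human liver microsomes (0.5 mg/mL final) and NADPH (0.5 mg/mL final) for 16 h at 37 C. Viability was read by CellTiter-Glo luminescence.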
# [7] = p53 small molecule agonists, cell-based qHTS assay with rat liver microsomes: qHTS cell viability counter screen (AID 1963580); conditions: p53RE-bla HCT-116 + rat microsomes, ATP viability, 16 h; series mostly up to 66 µM; further: nearly all actives have a fitted effect of over 45% in size
# Method in brief: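 Cytotoxicity counter screen: intracellular ATP measured by CellTiter-Glo luminescence in the same wells as the beta-lactamase reporter read, on HCT-116 p53RE-bla cells exposed 16 h at 37 C to compounds with rat liver microsomes and NADPH, each 0.5 mg/mL final.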
# [8] = p53 small molecule agonists, cell-based qHTS assay: qHTS cell viability counter screen (AID 1963581); conditions: p53RE-bla HCT-116 viability, ATP luminescence, 16 h; series mostly up to 66 µM; further: nearly all actives have a fitted effect of over 45% in size; further: potency means the concentration at half of the fitted maximal effect
# Method in brief: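 Luminescence from CellTiter-Glo, reflecting ATP content, serves as the cytotoxicity measure; it is taken after the 2 h reporter substrate step in HCT-116 p53RE-bla cells dosed for 16 h at 37 C.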
# [9] = p53 small molecule agonists, cell-based qHTS assay (AID 1963582; active means well fitted activation curve with a large enough effect in the signal ratio in the repeat runs, not every such curve was filed as active; the % refers to the signal ratio); conditions: HCT-116 p53RE-bla reporter, beta-lactamase FRET ratio, 16 h; series mostly up to 66 µM
# Method in brief: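 After plating, p53RE-bla cells sat 5 h in the incubator; compounds or DMSO vehicle were pinned in; a 16 h incubation at 37 C followed; FRET substrate was added and, 2 h later at RT, fluorescence was measured.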
# [10] = target: 5-hydroxytryptamine receptor 2A (Homo sapiens) (UniProt P28223); assay: 5-hydroxytryptamine receptor 2A (HTR2A) small molecule antagonists, cell-based qHTS assay (AID 1963586); conditions: HTR2A-CHO cells, DOI-induced calcium flux, fluorescence; series mostly up to 61.5 µM; further: nearly all actives have a fitted effect of over 45% in size; further: potency means the concentration at half of the fitted maximal effect
# 5-hydroxytryptamine receptor 2A (Homo sapiens), sequence (P28223 whole entry, looked up): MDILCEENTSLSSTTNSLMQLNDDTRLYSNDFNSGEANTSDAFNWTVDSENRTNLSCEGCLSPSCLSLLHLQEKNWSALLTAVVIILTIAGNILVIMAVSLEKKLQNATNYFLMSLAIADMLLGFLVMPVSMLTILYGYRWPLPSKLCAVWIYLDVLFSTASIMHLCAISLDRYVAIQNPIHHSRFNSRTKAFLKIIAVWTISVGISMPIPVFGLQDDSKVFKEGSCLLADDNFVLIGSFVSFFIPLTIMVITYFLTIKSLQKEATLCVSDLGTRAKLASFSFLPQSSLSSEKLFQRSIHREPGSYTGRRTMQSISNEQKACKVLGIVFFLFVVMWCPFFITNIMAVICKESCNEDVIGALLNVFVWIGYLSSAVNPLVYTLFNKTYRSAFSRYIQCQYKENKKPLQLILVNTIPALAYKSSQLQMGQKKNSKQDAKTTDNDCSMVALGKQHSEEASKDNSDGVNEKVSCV
# Method in brief: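 CHO cells stably expressing human HTR2A were plated for 18 h at 37 C, then loaded with calcium dye for 1 h. Compounds were preincubated 5 min at room temperature before DOI (4 nM solution) was added. Kinetic fluorescence was read for 3 min.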
# [11] = target: 5-hydroxytryptamine receptor 2A (Homo sapiens) (UniProt P28223); assay: 5-hydroxytryptamine receptor 2A (HTR2A) small molecule agonists, cell-based qHTS assay (AID 1963587); conditions: HTR2A-CHO cells, calcium flux fluorescence, agonist mode; series mostly up to 76.8 µM; further: nearly all actives have a fitted effect of over 30% in size
# Method in brief: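 CHO cells stably expressing human HTR2A, plated 18 h, loaded with calcium dye 1 h at 37 C. Agonist mode: compounds added and intracellular calcium fluorescence recorded kinetically for 2 min at 1 sec intervals.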
# [12] = target: Muscarinic acetylcholine receptor M1 (Homo sapiens) (UniProt P11229); assay: Cholinergic receptor muscarinic 1 (CHRM1) small molecule antagonists, cell-based qHTS assay (AID 1963588); conditions: CHRM1-CHO antagonist mode, calcium flux fluorescence; series mostly up to 61.5 µM; further: nearly all actives have a fitted effect of over 40% in size; further: potency means the concentration at half of the fitted maximal effect
# Muscarinic acetylcholine receptor M1 (Homo sapiens), sequence (P11229 whole entry, looked up): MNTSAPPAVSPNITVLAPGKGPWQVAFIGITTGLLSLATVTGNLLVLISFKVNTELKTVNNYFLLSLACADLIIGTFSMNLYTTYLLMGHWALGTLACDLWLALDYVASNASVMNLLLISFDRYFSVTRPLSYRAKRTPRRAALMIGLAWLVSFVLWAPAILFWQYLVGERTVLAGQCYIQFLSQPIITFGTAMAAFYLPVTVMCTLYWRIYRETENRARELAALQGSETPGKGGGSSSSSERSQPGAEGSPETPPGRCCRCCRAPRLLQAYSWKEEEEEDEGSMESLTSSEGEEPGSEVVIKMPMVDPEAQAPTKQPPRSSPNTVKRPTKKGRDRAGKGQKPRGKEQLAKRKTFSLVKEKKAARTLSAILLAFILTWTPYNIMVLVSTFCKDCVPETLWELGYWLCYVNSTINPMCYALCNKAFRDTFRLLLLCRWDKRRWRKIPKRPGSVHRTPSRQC
# Method in brief: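 Compounds were tested at 15 concentrations in three independent runs. Dye-loaded CHRM1-CHO cells were exposed 5 min at room temperature before stimulation by acetylcholine added at 50nM. Intracellular calcium was read kinetically on FDSS for 3 min.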
# [13] = target: Muscarinic acetylcholine receptor M1 (Homo sapiens) (UniProt P11229); assay: Cholinergic receptor muscarinic 1 (CHRM1) small molecule agonists, cell-based qHTS assay (AID 1963589); conditions: CHRM1-CHO cells, agonist mode, calcium flux fluorescence; series mostly up to 76.8 µM; further: nearly all actives have a fitted effect of over 35% in size
# Method in brief: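 Fluorescent calcium dye reports M1 activation in stably transfected CHO cells. Compounds, 15 concentrations, added after 1 h dye loading at 37 C; kinetic reading at 1 sec intervals.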
# [14] = cAMP Responsive Elements (CRE) small molecule agonists, cell-based qHTS assay (AID 1963590); conditions: CRE-bla HEK293T, beta-lactamase FRET ratio, 3 h; series mostly up to 92.4 µM
# Method in brief: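 Compound exposure lasted 3 h at 37 C/5% CO2 in CRE-bla HEK 293T cells grown in assay medium with 10% dialyzed FBS and 25 mM HEPES. Reporter signal came from LiveBLAzer B/G FRET substrate, 2 h, room temperature.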
# [15] = cAMP Responsive Elements (CRE) small molecule antagonists, cell-based qHTS assay (AID 1963591; active means well fitted inhibition curve with a large enough effect in the signal ratio in the repeat runs, not every such curve was filed as active; the % refers to the signal ratio); conditions: CRE-bla HEK293T, beta-lactamase FRET ratio; series mostly up to 92.4 µM
# Method in brief: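 Stimulation used NKH477 at a final 0.25 uM for 3 h in compound-treated CRE-bla HEK293T cells, seeded 18 h beforehand. Reporter activity was measured with LiveBLAzer B/G FRET substrate after 2 h at room temperature.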
# [16] = target: Beta-2 adrenergic receptor (Homo sapiens) (UniProt P07550); assay: Adrenergic beta2 receptor (ADRB2) small molecule antagonists, cell-based qHTS assay (AID 1963592); conditions: CHO-ADRB2 cells, isoproterenol-stimulated cAMP HTRF ratio, 0.5 h; series mostly up to 92.4 µM; further: nearly all actives have a fitted effect of over 50% in size
# Beta-2 adrenergic receptor (Homo sapiens), sequence (P07550 whole entry, looked up): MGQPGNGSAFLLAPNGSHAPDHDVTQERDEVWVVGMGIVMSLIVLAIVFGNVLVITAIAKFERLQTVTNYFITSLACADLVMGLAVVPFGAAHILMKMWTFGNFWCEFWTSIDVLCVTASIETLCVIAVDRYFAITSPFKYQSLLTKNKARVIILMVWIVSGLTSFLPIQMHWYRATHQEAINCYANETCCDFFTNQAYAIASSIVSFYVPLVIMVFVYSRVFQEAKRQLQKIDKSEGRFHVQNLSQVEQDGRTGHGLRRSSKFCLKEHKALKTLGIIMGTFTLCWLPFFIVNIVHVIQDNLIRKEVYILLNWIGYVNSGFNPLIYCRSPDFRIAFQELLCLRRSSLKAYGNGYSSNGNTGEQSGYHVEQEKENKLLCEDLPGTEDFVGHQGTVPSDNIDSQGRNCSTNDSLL
# Method in brief: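 Assay format: CHO-ADRB2 cells, 18-20hr seeding at 37C/5% CO2, then compound plus 1nM isoproterenol agonist mix for 0.5hr RT. Homogeneous time-resolved fluorescence cAMP detection after 1hr, expressed as 665/615 nm ratio.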
# [17] = target: D(2) dopamine receptor (Homo sapiens) (UniProt P14416); assay: Dopamine D2 receptor (DRD2) small molecule agonists, cell-based qHTS assay (AID 1963594); conditions: HEK293-DRD2 cAMP HTRF, agonist mode, 30 min; series mostly up to 92.4 µM; further: nearly all actives have a fitted effect of over 35% in size
# D(2) dopamine receptor (Homo sapiens), sequence (P14416 whole entry, looked up): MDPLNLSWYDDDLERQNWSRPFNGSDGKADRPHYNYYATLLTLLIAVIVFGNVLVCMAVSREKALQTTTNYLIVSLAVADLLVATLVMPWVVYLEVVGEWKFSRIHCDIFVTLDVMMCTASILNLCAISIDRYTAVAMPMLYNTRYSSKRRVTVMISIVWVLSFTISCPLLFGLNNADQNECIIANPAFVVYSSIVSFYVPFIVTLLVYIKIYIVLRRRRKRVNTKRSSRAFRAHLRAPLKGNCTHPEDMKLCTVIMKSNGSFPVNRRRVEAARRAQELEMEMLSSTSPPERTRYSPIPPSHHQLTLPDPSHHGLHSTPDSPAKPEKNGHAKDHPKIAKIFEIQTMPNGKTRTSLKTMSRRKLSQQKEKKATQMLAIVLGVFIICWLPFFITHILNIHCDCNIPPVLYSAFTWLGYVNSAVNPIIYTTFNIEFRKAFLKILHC
# Method in brief: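 HEK293 cells stably expressing human DRD2, pre-treated with PDE inhibitor Ro20-1724 (0.1 mM final) and compound 10 min at room temperature, then stimulated with NKH477 (200nM […]) for 30 min. cAMP read by HTRF (665/620 nm).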
# [18] = target: D(2) dopamine receptor (Homo sapiens) (UniProt P14416); assay: Dopamine D2 receptor (DRD2) small molecule antagonists, cell-based qHTS assay (AID 1963595; active means well fitted inhibition curve with a large enough effect in the signal ratio in the repeat runs, with a control signal flat; the % refers to the signal ratio); conditions: HEK293-DRD2 cAMP HTRF antagonist mode; series mostly up to 92.4 µM
# Method in brief: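 In this cell-based antagonist screen, compounds act for 10 min at room temperature before a 30 min challenge with 12 nM quinpirole and 200 nM NKH477. cAMP is quantified by HTRF competition in DRD2-HEK293 cells containing 0.1 mM Ro20-1724.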
# [19] = target: Beta-2 adrenergic receptor (Homo sapiens) (UniProt P07550); assay: Adrenergic beta2 receptor (ADRB2) small molecule agonists, cell-based qHTS assay (AID 1963593); conditions: CHO-ADRB2 cells, cAMP HTRF, 30 min; series mostly up to 92.4 µM;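 further: CHO cells stably overexpressing human ADRB2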
# Method in brief: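 CHO cells stably over-expressing ADRB2 were plated overnight at 37C, then dosed with compounds plus a stimulation mix containing 100uM IBMX and 25uM Ro-20-1724 for 0.5hr at room temperature. cAMP was measured by HTRF competition, 1hr.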
SMILES,Potency [1],Potency [2],Potency [3],Potency [4],Potency [5],Potency [6],Potency [7],Potency [8],Potency [9],Potency [10],Potency [11],Potency [12],Potency [13],Potency [14],Potency [15],Potency [16],Potency [17],Potency [18],Potency [19]
CC(C)OC(=S)S,inactive,inactive,inactive,inactive,inactive,inactive,inactive,inactive,inactive,inactive,inactive,inactive,inactive,inactive,inactive,inactive,inactive,inactive,–
CCCCN(CC)C(=O)SCCC,inactive,inactive,inactive,inactive,inactive,inactive,inactive,inactive,inactive,inactive,inactive,inactive,inactive,inactive,–,inactive,inactive,inactive,inactive
O=C(Cl)C(Cl)Cl,inactive,inactive,inactive,inactive,inactive,inactive,inactive,inactive,inactive,inactive,inactive,inactive,inactive,inactive,inactive,inactive,inactive,inactive,–
CC1COC2(c3ccccc3Cl)c3cc(Cl)ccc3NC(=O)CN12 (stereo not drawn),inactive,inactive,inactive,inactive,inactive,inactive,inactive,inactive,inactive,inactive,inactive,inactive,inactive,inactive,inactive,inactive,–,inactive,inactive
Clc1ccc(C(c2ccc(Cl)cc2)C(Cl)Cl)cc1,inactive,inactive,inactive,inactive,inactive,inactive,inactive,41.4 µM (active),–,–,inactive,–,inactive,–,inactive,–,inactive,inactive,–
COc1ccc2c(c1OC)C(=O)O[C@@H]2[C@H]1c2cc3c(cc2CCN1C)OCO3,inactive,inactive,inactive,inactive,inactive,inactive,inactive,inactive,inactive,inactive,inactive,inactive,inactive,inactive,inactive,inactive,inactive,inactive,–
CC1CN1 (stereo not drawn),inactive,inactive,inactive,inactive,inactive,inactive,inactive,inactive,inactive,inactive,inactive,3.75 µM (active),–,inactive,inactive,inactive,inactive,inactive,–
CC(C)(C#N)N=NC(C)(C)C#N,inactive,inactive,inactive,inactive,inactive,inactive,inactive,inactive,inactive,inactive,inactive,–,inactive,inactive,inactive,inactive,–,inactive,inactive
CCCCN(CCCCO)N=O,inactive,inactive,inactive,inactive,inactive,inactive,inactive,inactive,inactive,inactive,inactive,–,inactive,inactive,inactive,–,inactive,inactive,–
COP(=O)(CCC(=O)NCO)OC,inactive,inactive,inactive,inactive,inactive,inactive,inactive,inactive,inactive,inactive,inactive,inactive,inactive,inactive,inactive,inactive,inactive,–,–
Nc1ccc(-c2ccc(N)cc2)cc1,inactive,inactive,inactive,inactive,inactive,inactive,inactive,inactive,inactive,inactive,inactive,inactive,–,inactive,inactive,inactive,inactive,inactive,–
CCCCCON=O,inactive,inactive,inactive,inactive,inactive,inactive,inactive,inactive,inactive,inactive,–,inactive,inactive,inactive,inactive,–,–,inactive,–
O=C(O)c1nn(Cc2ccc(Cl)cc2Cl)c2ccccc12,inactive,inactive,inactive,inactive,inactive,inactive,inactive,inactive,–,inactive,inactive,inactive,–,–,–,inactive,inactive,inactive,inactive
OCC(Br)CBr (stereo not drawn),inactive,inactive,inactive,inactive,inactive,inactive,inactive,inactive,inactive,inactive,–,inactive,inactive,inactive,inactive,inactive,inactive,inactive,–
COc1ccc(O)c(C(C)(C)C)c1,inactive,inactive,inactive,inactive,inactive,inactive,inactive,inactive,inactive,23.7 µM (active) and inactive,–,inactive,inactive,–,inactive,inactive,inactive,inactive,–
CCCC1CCCCN1 (stereo not drawn),inactive,inactive,inactive,inactive,inactive,inactive,inactive,inactive,inactive,inactive,inactive,inactive,inactive,inactive,inactive,inactive,inactive,inactive,inactive
CC(C)OC(=O)Cc1ccccc1,inactive,inactive,inactive,inactive,inactive,inactive,–,–,inactive,inactive,inactive,inactive,inactive,inactive,inactive,inactive,inactive,inactive,–
CN(C)C(=O)Nc1ccc(Cl)cc1,inactive,inactive,inactive,inactive,inactive,inactive,inactive,inactive,inactive,inactive,inactive,inactive,inactive,inactive,inactive,inactive,inactive,inactive,inactive
CC1(C)[C@H](C(=O)O[C@H](C#N)c2cccc(Oc3ccccc3)c2)[C@@H]1C=C(Br)Br,inactive,inactive,inactive,inactive,inactive,inactive,inactive,inactive,inactive,inactive,inactive,inactive,inactive,inactive,inactive,inactive,–,inactive,–
CC(C)(O)C(Cl)(Cl)Cl,inactive,inactive,inactive,inactive,inactive,inactive,inactive,inactive,–,inactive,inactive,inactive,inactive,inactive,inactive,inactive,inactive,–,–
C/C=C/CC#N,inactive,inactive,inactive,inactive,inactive,inactive,inactive,inactive,inactive,inactive,inactive,inactive,inactive,inactive,inactive,inactive,inactive,inactive,–
[O-][Cl+]O,inactive,inactive,inactive,inactive,inactive,inactive,inactive,inactive,inactive,inactive,inactive,inactive,inactive,inactive,inactive,inactive,inactive,inactive,–
